Test results published in PubChem BioAssay AID1851 (National Center for Advancing Translational Sciences (NCATS), 2009).
About 2,600 (16%) of roughly 16,000 compounds were called active. Roughly 20% stayed inconclusive and do not appear here. Calls come from the whole dose curve; as a rule, active = well fitted curve in the direction sought with a large enough effect; inconclusive = small, poorly fitted or top-dose-only effect, or effect the other way; inactive = no such curve, though single readings can be large or run the other way. Not all results are given here.

What follows are compounds tested against Cytochrome P450 2D6 (Homo sapiens) (UniProt P10635) (assay: Cytochrome panel assay with activity outcomes). Settings: recombinant CYP, pro-luciferin dealkylation, luminescence, p450-cyp2d6; series mostly up to 57.1 µM; activity, negative = inhibition: at the top concentration.
Cytochrome P450 2D6 (Homo sapiens), sequence (P10635 whole entry, looked up): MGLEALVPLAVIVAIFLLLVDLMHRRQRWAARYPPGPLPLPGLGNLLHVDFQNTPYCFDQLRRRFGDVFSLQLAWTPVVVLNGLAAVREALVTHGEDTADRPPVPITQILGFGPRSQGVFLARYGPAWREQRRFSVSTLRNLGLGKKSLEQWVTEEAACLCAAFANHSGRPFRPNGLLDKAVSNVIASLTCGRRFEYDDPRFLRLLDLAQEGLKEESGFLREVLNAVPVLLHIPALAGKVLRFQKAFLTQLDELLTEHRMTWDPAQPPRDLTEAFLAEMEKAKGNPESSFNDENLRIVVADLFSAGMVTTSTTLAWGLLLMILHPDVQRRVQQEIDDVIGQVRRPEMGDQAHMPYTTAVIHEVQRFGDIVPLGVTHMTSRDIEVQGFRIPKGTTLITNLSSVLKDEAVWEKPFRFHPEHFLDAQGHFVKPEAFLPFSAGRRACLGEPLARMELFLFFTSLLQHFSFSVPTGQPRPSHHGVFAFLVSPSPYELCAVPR
% is set by controls: 0 for no effect and ±100 for the full control effect.

Row | Compound | activity, negative = inhibition | AC50
1 | COc1ccc2c(Cl)c(C(=O)NCCCn3ccnc3)sc2c1Cl |  | 631 nM (active)
2 | Cc1cc(C(=O)OCC(=O)NCCC(C)C)c2ccccc2n1 | -7.33% (inactive) | 
3 | O=c1onc2cnc3ccccc3n12 | 5.31% (inactive) | 
4 | COc1cc(/C=N\NC(=O)C2C(=O)NCC2c2ccccc2)cc(OC)c1O (centres undefined) | 0.0367% (inactive) | 
5 | COCCn1c(=O)c(-c2cccc(C#N)c2)nc2cnc(N3CCNCC3)nc21 | -6.32% (inactive) | 
6 | Cc1ccc(C)c(N(CC(=O)NC2CCCC2)C(=O)c2cc3cc4cccc(C)c4nc3s2)c1 | -12.4% (inactive) | 
7 | N=C(N)c1ccccc1 | 0.724% (inactive) | 
8 | CC(C)(C)NC(=O)C(=O)N/N=C/c1ccc(Br)cc1 | -2.47% (inactive) | 
9 | COC(=O)[C@@]1(Cc2ccc(F)cc2)[C@H]2c3cc(C(=O)N4CCCC4)n(Cc4ccc(S(C)(=O)=O)cc4)c3C[C@H]2CN1C(=O)c1ccccc1 | -15.9% (inactive) | 
10 | C[C@H]1CC[C@H]2C(=O)N3[C@H](c4ccc(Br)cc4)[C@@H](C)CC[C@H]3C(=O)N2[C@@H]1c1ccc(Br)cc1 | -7.03% [at 11.4 µM] (inactive) | 
11 | COc1ccc2cc3cc(C(=O)Nc4ccc5c(c4)OCO5)oc3nc2c1 | -26.3% (inactive) | 
12 | Cc1nc(S(=O)(=O)N2CCOCC2)c(C#N)c(C)c1Cl | 11.6% (inactive) | 
13 | O=C1OCc2cccc3cccc1c23 | 12.5% (inactive) | 
14 | COc1ccc2c(CC(=O)NCC3CCC(C(=O)O)CC3)cc(=O)oc2c1 (centres undefined) |  | 6310 nM (active)
15 | O=c1c(-c2ccc(F)cc2)nc2cnc(N3CCNCC3)nc2n1C1CC1 | -5.5% (inactive) | 
16 | CC(C)CN1CCC2(CC1)CCN(S(=O)(=O)c1ccccc1)CC2 |  | 1000 nM (active)
17 | Cc1nc2cnc(Oc3ccccc3)nc2n(-c2ccccc2)c1=O | -12.4% (inactive) | 
18 | CN(C)CCN1C(=O)C(O)=C(C(=O)c2cc3ccccc3o2)C1c1ccccn1 (centres undefined) | 7.71% (inactive) | 
19 | O=C(Cn1ccnc1[N+](=O)[O-])NCCO | 2.93% [at 25.6 µM] (inactive) | 
20 | N#Cc1cccc(NC(=O)N2CCC3(CC2)CCN(C(=O)c2cccc(F)c2)CC3)c1 | -13.4% (inactive) | 
21 | C[C@@]1(C(=O)O)CCC[C@@H]1C(=O)O | 9.41% [at 11.4 µM] (inactive) | 
22 | Cn1c(N)c(C(=O)CSc2ccc3c(c2)OCCO3)c(=O)n(C)c1=O | -9.58% (inactive) | 
23 | Cc1cc(C2(c3cc(C)c(O)c(C(=O)O)c3)OS(=O)(=O)c3ccccc32)cc(C(=O)O)c1O | 5.11% [at 11.4 µM] (inactive) | 
24 | Cc1cc(C(F)F)n2nc(C(=O)Nc3sc4c(c3C#N)CCC(C)C4)nc2n1 (centres undefined) | -32.8% (inactive) | 
25 | CC1(C)S[C@@H]2[C@H](NC(=O)[C@@H](N)c3ccccc3)C(=O)N2[C@H]1C(=O)O[C@H]1OC(=O)c2ccccc21 | 0.075% [at 25.6 µM] (inactive) | 
26 | CNc1ccnc(-c2ccccc2CN(C)C)n1 |  | 39.8 nM (active)
27 | COc1ccc2[nH]cc(CCNc3ncncc3-c3cccnc3)c2c1 |  | 12600 nM (active)
28 | CCN(CC)C(=O)Cn1cc(/C=C(\C#N)C(=O)N2CCN(c3ccccc3)CC2)c2ccccc21 | -15.9% (inactive) | 
29 | Cc1cc(NC(=O)C2C3C(=O)N(Cc4ccc(Cl)cc4)C(C(=O)NC(C)(C)C)C34C=CC2(C)O4)no1 (centres undefined) | 4.95% (inactive) | 
